Assay [1] can be described thus: AP1 Signaling Pathway (AID 357).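 Also: ME-180 reporter cells stimulated with EGF at its EC50 level; % is scaled to controls: 0 for no effect and ±100 for the full control effect.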 The following applies: ME-180 AP-1-bla reporter, EGF-induced, beta-lactamase ratio, 5 h; at 7.69 µM (top of the series) unless noted. In outline:
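Beta-lactamase reporter under AP-1 response element, ME-180 background. Stimulus: EC50 EGF. Compound exposure 5 h, 37 °C. Detection: CCF4, 2.5 h RT, 460/530 nm. Values: AC50 from titration.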

Assay [2] addresses Cytochrome P450 1A2 (Homo sapiens) (UniProt P05177). The assay is described as follows: p450-cyp1a2 (AID 410; calls by dose curve; also: potency is read from the fitted curve at half-maximal effect). Put shortly:
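Luminescent readout of luciferin formed from Luciferin-ME by human CYP1A2; data normalized against complete inhibition by 57 uM furafylline. Enzyme 20nM, substrate 100uM at Km, 100mM KPO4 buffer, 60 min reaction at room temperature.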

Assay [3] in a line: NFAT Signaling Pathway (AID 444).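 Also: carbachol stimulus at about its EC50 of 1 µM final; % is scaled to controls: 0 for no effect and ±100 for the full control effect.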 The following applies: Jurkat NFAT-bla M1, carbachol, beta-lactamase ratio, 5 h; at 7.69 µM (top of the series) unless noted. Put shortly: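 Jurkat cells carrying an NFAT-driven β-lactamase reporter and co-transfected muscarinic M1 receptor were treated with compound plus carbachol (1 uM final, an EC50 level) for 5 h at 37 °C. CCF4 loading followed for 1 h at RT; 460/530 nm ratio gave %activity.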

The nature of assay [4]: Stat Signaling Pathway (AID 446).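 Also: ME-180 cervical cancer cells given 40 pM IL-6 alongside compound; SIE-controlled beta-lactamase reporter measured as 460/530 nm FRET emission ratio; % is scaled to controls: 0 for no effect and ±100 for the full control effect.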 The following applies: ME-180 SIE beta-lactamase reporter, IL-6 stimulated, 5 h; at 7.69 µM (top of the series) unless noted. Put shortly:
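Reporter line: ME-180 cervical carcinoma, SIE-beta-lactamase. Treatment: compound with 40 pM IL-6, 5 hrs, 37 C, in low-serum OPTI-MEM with 10 mM HEPES pH 7.3. Detection: 460/530 nm fluorescence.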

In assay [5] the target is Glucocorticoid receptor (Homo sapiens) (UniProt P04150). Briefly: GR-GFP Redistribution (AID 450;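 active = compounds whose dose series gives a full or clear partial fitted curve of increased nuclear translocation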; also: potency is read from the fitted curve at half-maximal effect). The following applies: U2OS GR-GFP nuclear translocation, laser cytometry, 2 h.
Glucocorticoid receptor (Homo sapiens), sequence (P04150 whole entry, looked up): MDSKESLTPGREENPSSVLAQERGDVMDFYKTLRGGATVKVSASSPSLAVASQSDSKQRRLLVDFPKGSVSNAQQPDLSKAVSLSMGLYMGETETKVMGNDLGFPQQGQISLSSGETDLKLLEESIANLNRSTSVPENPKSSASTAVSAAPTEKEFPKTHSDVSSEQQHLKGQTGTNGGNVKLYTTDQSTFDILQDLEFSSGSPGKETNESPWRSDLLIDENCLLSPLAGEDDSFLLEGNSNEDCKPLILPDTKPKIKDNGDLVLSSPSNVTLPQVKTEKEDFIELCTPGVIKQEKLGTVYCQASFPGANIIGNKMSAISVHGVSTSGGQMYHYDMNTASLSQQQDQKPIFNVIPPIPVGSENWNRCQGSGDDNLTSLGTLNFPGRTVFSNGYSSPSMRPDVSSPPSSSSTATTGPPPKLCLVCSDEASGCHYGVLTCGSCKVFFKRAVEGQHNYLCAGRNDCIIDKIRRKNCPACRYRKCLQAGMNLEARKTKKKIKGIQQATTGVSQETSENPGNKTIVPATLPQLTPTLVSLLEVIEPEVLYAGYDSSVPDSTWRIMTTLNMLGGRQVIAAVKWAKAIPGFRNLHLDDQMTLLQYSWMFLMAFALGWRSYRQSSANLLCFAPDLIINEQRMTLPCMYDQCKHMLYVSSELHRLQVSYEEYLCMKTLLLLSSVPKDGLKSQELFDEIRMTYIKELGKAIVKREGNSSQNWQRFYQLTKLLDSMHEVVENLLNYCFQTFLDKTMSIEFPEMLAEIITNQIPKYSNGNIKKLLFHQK
Assay [6] shares this target. The assay is described as follows: GR-EFC Redistribution (AID 451; calls by dose curve; also: potency is read from the fitted curve at half-maximal effect). The following applies: CHO-K1 GR-EFC translocation, beta-gal luminescence, 2 h. In outline:
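CHO-K1 cells stably expressing nuclear-localized β-gal enzyme acceptor and GR fused C-terminally to the enzyme donor fragment; ligand-driven nuclear translocation restores β-gal by complementation. Compounds titrated up to 46 uM final, 2 h at 37 °C; luminescence read.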

The target of assay [7] is Mitogen-activated protein kinase 10 (Mus musculus) (UniProt Q61831). Briefly: JNK3 AlphaScreen Assay (AID 530).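 Also: kinase came from lysate of stimulated human HepG2 cells; signal reports phosphorylation of biotinylated GST-cJun 1-79 at Ser73 with 10 µM ATP; % is scaled to controls: 0 for no effect and ±100 for the full control effect.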 Put shortly: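 Inhibitors reduce antibody binding to phosphorylated biotin-cJun, lowering AlphaScreen luminescence. Lysates from HepG2 cells pre-activated by IL-1beta plus TNF-alpha supplied JNK3; compounds were titrated.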
On the technique in general: Bead proximity is the source of the signal in Alpha formats.

Assay [8] addresses 3',5'-cyclic-AMP phosphodiesterase 4B (Homo sapiens) (UniProt Q07343). The assay is described as follows: qHTS Assay for Inhibitors of PDE-IV (AID 607; active = well fitted activation curve with a large enough effect in the main read-out, with a control signal flat, not every such curve was filed as active; also: % of control where 0% means no effect). Put shortly: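 Cell-based read-out of cAMP via a modified cyclic nucleotide-gated channel and membrane potential dye (535/590 nm) in HEK293 cells expressing PDE4 endogenously. Compounds tested up to 22.9 uM final; 100 uM RO 20-1724 reference.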
On the technique in general: In qHTS, concentration-response curves come from the screen itself.

The target in assay [9] is Cytochrome P450 3A4 (Homo sapiens) (UniProt P08684). The assay is described as follows: qHTS Assay for Activators of Cytochrome P450 3A4 (AID 885; active = well fitted curve in the direction sought with a large enough effect; an effect the other way counts as inactive or inconclusive; also: nearly all actives have a fitted effect of over 65% in size). Put shortly: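 Signal was normalized against complete inhibition by 57 uM ketoconazole. The reaction used 20nM CYP3A4 with 25uM Luciferin-PPXE, 10-min compound preincubation and a 60-min NADPH-supported step at RT.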
Cytochrome P450 3A4 (Homo sapiens), sequence (P08684 whole entry, looked up): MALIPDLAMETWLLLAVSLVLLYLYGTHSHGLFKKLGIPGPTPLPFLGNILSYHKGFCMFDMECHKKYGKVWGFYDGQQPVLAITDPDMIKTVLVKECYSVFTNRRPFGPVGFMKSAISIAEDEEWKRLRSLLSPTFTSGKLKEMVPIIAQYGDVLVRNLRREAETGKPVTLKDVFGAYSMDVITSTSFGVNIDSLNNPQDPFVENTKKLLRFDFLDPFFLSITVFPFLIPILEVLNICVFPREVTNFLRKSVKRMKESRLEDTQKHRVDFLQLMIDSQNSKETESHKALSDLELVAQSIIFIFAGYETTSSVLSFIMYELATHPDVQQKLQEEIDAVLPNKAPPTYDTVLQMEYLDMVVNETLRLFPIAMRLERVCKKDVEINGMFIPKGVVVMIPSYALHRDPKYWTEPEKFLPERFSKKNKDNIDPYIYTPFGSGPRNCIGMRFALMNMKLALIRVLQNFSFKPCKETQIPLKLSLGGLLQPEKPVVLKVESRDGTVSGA
The target in assay [10] is Cytochrome P450 2C19 (Homo sapiens) (UniProt P33261). The assay is described as follows: qHTS Assay for Inhibitors and Substrates of Cytochrome P450 2C19 (AID 899; active = well fitted curve in the direction sought with a large enough effect; an effect the other way counts as inactive or inconclusive; also: nearly all actives have a fitted effect of over 60% in size; also: potency is read from the fitted curve at half-maximal effect). In outline:
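In 50mM KPO4, the reaction held 5nM enzyme and KM-level (10uM) Luciferin-H EGE; it ran 60 min at 37C after NADPH regeneration and a 10 min compound preincubation. Luminescence values were scaled to 57uM ketoconazole as complete inhibition.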

Assay [11] has as its target Cytochrome P450 2D6 (Homo sapiens) (UniProt P10635). The assay is described as follows: qHTS Assay for Inhibitors and Substrates of Cytochrome P450 2D6 (AID 891; active = well fitted curve in the direction sought with a large enough effect; an effect the other way counts as inactive or inconclusive; also: nearly all actives have a fitted effect of over 60% in size; also: potency is read from the fitted curve at half-maximal effect). Put shortly:
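Human CYP2D6 (5 nM) with 30 uM Luciferin-ME EGE (at Km) in 100 mM KPO4, compound preincubated 10 min, then NADPH regeneration system for 60 min at room temperature. Luciferin read by luminescence; normalized to 1.43 uM quinidine.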

For assay [12], the target named is Guanine nucleotide-binding protein G(i) subunit alpha-1 (Homo sapiens) (UniProt P63096). Briefly: qHTS Assay for Inhibitors of RGS12 GoLoco Motif Activity (Green Fluorophore) (AID 879; active = well fitted curve in the direction sought with a large enough effect; an effect the other way counts as inactive or inconclusive;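 also: 0% = labeled peptide with Gαi1 and full inhibition = labeled peptide alone without protein; negative values mean loss of peptide binding seen as reduced polarization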). In outline: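 Fluorescence polarization assay: 50 nM Gαi1 with 10 nM FITC-labeled RGS12 GoLoco peptide in 10 mM Tris pH 7.5, 150 mM NaCl, 0.1 mM GDP, 0.05% NP40, 10 min at room temperature with compound.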
Guanine nucleotide-binding protein G(i) subunit alpha-1 (Homo sapiens), sequence (P63096 whole entry, looked up): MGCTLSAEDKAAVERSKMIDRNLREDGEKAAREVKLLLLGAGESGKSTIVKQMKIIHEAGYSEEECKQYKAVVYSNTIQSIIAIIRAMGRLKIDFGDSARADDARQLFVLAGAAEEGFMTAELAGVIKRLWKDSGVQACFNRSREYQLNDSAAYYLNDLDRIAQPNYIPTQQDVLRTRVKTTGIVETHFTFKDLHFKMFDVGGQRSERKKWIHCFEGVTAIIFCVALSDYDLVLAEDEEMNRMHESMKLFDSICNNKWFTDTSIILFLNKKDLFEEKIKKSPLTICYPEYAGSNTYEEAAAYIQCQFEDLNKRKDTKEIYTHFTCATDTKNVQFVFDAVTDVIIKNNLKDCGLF

Assay [13] has as its target Muscarinic acetylcholine receptor M1 (Rattus norvegicus) (UniProt P08482). Briefly: qHTS Assay for Antagonists of Acetylcholine Muscarinic M1 Receptor: Measurement of IP-One Response (AID 944; active = well fitted curve in the direction sought with a large enough effect; an effect the other way counts as inactive or inconclusive; also: nearly all actives have a fitted effect of over 75% in size). In outline: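 M1-CHO (rat), 2000 cells/well, overnight recovery; cpd 10 min; carbachol EC80 (200 nM), 30 min, HEPES buffer + 50 mM LiCl pH 7.4; IP-One HTRF, Ex 337, Em 620/665 nm.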

For assay [14], the target named is Pyruvate kinase (Leishmania mexicana) (UniProt Q27686). Briefly: qHTS Validation Assay for Inhibitors of Leishmania Mexicana Pyruvate Kinase (AID 945; active = well fitted curve in the direction sought with a large enough effect; an effect the other way counts as inactive or inconclusive;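 also: 0% = DMSO only neutral control wells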). In outline:
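Eight-point qHTS titrations in triplicate, data normalized to DMSO neutral control. Reaction: 0.2 nM LmPYK E451W mutant, 0.5 mM PEP, 0.1 mM ADP, 7 mM MgCl2, pH 7.2, one hour at room temperature; luminescent ATP detection.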

Assay [15] deals with Pyruvate kinase PKM (Homo sapiens) (UniProt P14618). The assay is described as follows: qHTS Assay for Activators of Human Muscle Pyruvate Kinase (AID 954; active = well fitted curve in the direction sought with a large enough effect, not every such curve was filed as active;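 also: 0% = uninhibited enzyme and -100% = no enzyme or full thiadiazolimine inhibition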). Put shortly: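 Human PKM2 activity is measured as ATP generation, detected by luciferase-coupled luminescence. The enzyme (0.1 nM) acts on 0.5 mM PEP and 0.1 mM ADP for 1 h at ambient temperature; data are normalized to uninhibited and full-inhibition wells.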
Pyruvate kinase PKM (Homo sapiens), sequence (P14618 whole entry, looked up): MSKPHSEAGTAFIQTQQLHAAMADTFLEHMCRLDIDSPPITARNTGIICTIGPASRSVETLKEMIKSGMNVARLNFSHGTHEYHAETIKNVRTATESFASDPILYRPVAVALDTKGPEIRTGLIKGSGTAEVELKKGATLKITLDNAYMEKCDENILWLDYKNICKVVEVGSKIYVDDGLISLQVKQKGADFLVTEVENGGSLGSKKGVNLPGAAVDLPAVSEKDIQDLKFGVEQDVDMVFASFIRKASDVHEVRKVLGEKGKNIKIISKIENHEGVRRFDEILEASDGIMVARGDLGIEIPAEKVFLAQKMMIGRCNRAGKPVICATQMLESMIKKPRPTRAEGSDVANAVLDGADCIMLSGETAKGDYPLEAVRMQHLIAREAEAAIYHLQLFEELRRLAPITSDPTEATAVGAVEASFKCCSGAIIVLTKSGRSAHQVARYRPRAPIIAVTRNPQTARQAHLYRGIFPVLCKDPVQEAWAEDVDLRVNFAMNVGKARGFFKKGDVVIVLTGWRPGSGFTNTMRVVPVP

Assay [16] concerns the target Alpha-galactosidase A (Homo sapiens) (UniProt P06280). Briefly: Counterscreen for Glucocerebrosidase Inhibitors: qHTS Assay for Human alpha-Galactosidase at pH 4.5 (AID 992; active = well fitted curve in the direction sought with a large enough effect; an effect the other way counts as inactive or inconclusive; also: 0% is about no effect). In outline:
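Quantitative HTS: compounds tested from 0.7 nM up to 77 uM against 2 nM enzyme with 80 uM 4-MU alpha-D-galactopyranoside. The 20 min room-temperature reaction is stopped with 1M NaOH/1M glycine, pH 10.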

For assay [17], the target named is alpha-glucosidase (Oryza sativa, rice) (UniProt Q653V4). Briefly: Counterscreen for Glucocerebrosidase Inhibitors: qHTS Assay for Rice alpha-Glucosidase at pH 5.0 (AID 997; active = well fitted curve in the direction sought with a large enough effect; an effect the other way counts as inactive or inconclusive;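 also: 0% = full activity with enzyme and -100% = basal without enzyme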). In outline: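 Rice alpha-glucosidase (4 nM final) with 400 uM 4-methylumbelliferyl-alpha-D-glucopyranoside in citrate buffer pH 5.0, 20 min at room temperature, stopped at pH 10; fluorescence 365/440 nm, compounds 0.7 nM–77 uM, AC50 from Hill fits.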
On the technique in general: Counterscreens check selectivity or assay interference.

7 compounds from PubChem BioAssay (NCATS) can be followed below.

Values without a mark were called inactive. Inconclusive results are not listed. Activity calls are given as the source filed them. Unless noted, calls follow the shape of the dose curve; as a rule, active = well fitted curve in either direction with a large enough effect (not every such curve was filed as active); inconclusive = small, poorly fitted or top-dose-only effect, or another doubt; inactive = flat fitted curve, though single readings scatter.

Cytochrome P450 2C19 (Homo sapiens), sequence (P33261 whole entry, looked up): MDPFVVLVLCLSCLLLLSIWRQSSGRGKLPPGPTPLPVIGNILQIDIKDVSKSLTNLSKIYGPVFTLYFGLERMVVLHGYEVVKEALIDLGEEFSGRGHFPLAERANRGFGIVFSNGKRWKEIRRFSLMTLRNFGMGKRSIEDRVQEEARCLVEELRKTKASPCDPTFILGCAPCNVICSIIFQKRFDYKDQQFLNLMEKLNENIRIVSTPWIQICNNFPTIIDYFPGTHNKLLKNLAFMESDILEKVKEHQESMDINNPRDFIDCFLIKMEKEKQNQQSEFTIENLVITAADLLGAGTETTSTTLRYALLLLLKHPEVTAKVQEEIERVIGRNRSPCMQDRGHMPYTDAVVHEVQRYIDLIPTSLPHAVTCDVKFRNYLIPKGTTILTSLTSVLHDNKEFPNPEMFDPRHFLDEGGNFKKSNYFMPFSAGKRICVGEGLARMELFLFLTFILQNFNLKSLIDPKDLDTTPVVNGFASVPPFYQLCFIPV
3',5'-cyclic-AMP phosphodiesterase 4B (Homo sapiens), sequence (Q07343 whole entry, looked up): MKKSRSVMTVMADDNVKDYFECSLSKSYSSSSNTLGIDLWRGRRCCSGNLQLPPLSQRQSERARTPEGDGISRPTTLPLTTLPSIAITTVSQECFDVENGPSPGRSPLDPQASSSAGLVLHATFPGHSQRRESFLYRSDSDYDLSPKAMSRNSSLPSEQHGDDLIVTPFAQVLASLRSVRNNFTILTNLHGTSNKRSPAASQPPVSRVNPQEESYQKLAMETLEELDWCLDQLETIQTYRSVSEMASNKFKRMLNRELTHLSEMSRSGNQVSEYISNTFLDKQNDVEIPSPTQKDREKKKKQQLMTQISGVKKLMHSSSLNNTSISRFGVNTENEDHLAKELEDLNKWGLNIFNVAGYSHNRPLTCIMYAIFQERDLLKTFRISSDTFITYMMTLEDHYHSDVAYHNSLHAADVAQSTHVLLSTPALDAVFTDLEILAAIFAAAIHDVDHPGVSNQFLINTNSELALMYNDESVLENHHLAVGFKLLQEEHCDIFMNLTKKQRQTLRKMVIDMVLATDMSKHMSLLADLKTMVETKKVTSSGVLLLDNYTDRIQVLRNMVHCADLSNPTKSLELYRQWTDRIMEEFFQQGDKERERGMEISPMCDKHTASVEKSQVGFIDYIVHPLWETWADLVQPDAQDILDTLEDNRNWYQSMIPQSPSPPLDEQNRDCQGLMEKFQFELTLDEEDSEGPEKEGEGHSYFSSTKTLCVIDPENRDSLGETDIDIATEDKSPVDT
Cytochrome P450 1A2 (Homo sapiens), sequence (P05177 whole entry, looked up): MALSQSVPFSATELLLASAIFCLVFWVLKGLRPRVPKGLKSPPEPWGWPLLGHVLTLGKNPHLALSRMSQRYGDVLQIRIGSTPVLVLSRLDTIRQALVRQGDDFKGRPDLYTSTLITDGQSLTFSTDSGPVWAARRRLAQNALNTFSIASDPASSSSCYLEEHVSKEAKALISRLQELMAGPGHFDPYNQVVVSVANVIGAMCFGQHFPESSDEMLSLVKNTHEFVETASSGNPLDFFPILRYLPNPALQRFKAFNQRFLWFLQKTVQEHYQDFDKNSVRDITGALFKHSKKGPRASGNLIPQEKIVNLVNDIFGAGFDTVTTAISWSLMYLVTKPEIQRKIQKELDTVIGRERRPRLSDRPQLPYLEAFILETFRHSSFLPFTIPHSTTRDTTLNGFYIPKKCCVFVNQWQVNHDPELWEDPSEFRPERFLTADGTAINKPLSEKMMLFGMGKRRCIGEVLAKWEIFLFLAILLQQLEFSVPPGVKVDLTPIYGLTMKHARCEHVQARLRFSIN
Cytochrome P450 2D6 (Homo sapiens), sequence (P10635 whole entry, looked up): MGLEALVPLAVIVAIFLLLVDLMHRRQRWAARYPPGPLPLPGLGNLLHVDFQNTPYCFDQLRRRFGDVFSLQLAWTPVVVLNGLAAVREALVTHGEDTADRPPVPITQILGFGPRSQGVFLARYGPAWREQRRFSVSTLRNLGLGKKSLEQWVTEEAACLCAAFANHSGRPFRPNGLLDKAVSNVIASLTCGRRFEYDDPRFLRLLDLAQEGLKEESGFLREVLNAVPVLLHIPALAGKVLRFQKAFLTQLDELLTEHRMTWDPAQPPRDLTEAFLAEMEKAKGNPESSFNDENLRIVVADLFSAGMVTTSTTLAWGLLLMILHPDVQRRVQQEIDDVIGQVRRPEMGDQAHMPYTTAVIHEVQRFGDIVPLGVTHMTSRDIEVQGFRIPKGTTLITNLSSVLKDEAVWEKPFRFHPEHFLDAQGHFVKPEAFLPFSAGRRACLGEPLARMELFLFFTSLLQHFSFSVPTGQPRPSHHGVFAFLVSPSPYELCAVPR
Alpha-galactosidase A (Homo sapiens), sequence (P06280 whole entry, looked up): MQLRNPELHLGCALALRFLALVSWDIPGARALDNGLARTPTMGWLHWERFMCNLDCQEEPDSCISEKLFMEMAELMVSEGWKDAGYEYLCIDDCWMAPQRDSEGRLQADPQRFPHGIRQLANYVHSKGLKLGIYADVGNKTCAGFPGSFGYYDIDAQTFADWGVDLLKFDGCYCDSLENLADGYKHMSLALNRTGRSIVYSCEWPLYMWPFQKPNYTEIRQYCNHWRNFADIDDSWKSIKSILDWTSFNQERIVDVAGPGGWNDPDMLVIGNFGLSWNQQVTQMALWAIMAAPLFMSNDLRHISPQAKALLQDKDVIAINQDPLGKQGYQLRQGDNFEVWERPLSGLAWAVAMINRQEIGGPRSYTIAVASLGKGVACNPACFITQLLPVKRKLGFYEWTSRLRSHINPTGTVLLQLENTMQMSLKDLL

As to `C[C@]1(c2ccccc2)O[C@@H]2C[C@@H]3[C@@H]4CCC5=CC(=O)C=C[C@@]5(C)[C@]4(F)[C@H](O)C[C@]3(C)[C@@]2(C(=O)CO)O1`, the activity change, negative = inhibition in assay [1] was 7.91%; in assay [2] it was -16.4% [at 2.29 µM]; in [3], -6.34%. For the same compound, the activity, negative = inhibition in [4] is -4.73%. For the same compound, the Potency is < 2.95e-05 µM (active) in assay [5] and 0.00231 µM (active) in assay [6]. The Potency entry in assay [7], in assay [8] and in [9] was “inactive” throughout.
Turning to `CN(Cc1cc(C(C)(C)C)cc(Br)c1O)Cc1cc(C(C)(C)C)cc(Br)c1O`, the activity change, negative = inhibition in [1] was -2.5%; in [3], 11.8%. Further, the Potency in assay [2] is 3.16 µM (active); in [5], above 46 µM; in assay [6], above 9.22 µM; in assay [10], 3.16 µM (active). For the same compound, in assay [4], the activity, negative = inhibition was 7.17%. The Potency result in assay [7] and in [8] was “inactive” in each case.
Turning to `C[C@]12C=CC(=O)C=C1CC[C@@H]1[C@H]3C[C@@H](O)[C@](O)(C(=O)CO)[C@]3(C)C[C@H](O)[C@]12F`, the activity change, negative = inhibition is -12.2% [at 38 µM] in assay [1] and -3.19% [at 38 µM] in [3]. Further, the Potency entry in assay [2], in [7], in assay [8] and in assay [11] was “inactive” in each case. Moreover, in [4], the activity, negative = inhibition is -15.9% [at 38 µM]. Moreover, the Potency in assay [5] was 0.223 µM (active); in assay [6], 0.273 µM (active).
Turning to `C[N@+]1(CCC(=O)c2ccccc2)CC[C@H]2CC[C@H](C2)C1`, the results for the activity change, negative = inhibition in [1] and in [3] were 2.46% and 3.4%, respectively. Further, the Potency entry in assay [2], in [7], in assay [8] and in [10] was “inactive” in each case. In [4], the activity, negative = inhibition is 1.34%. Besides, the Potency in assay [5] was above 46 µM; in assay [6], above 9.22 µM.
Regarding `Nc1nc(Nc2ccccc2)nc2c1ncn2[C@@H]1O[C@@H](CO)[C@H](O)[C@@H]1O`, the activity change, negative = inhibition in [1] is -5.61% [at 38 µM]; in assay [3], -0.881% [at 38 µM]. Moreover, the Potency in [2] was 31.6 µM (active); in assay [5], above 46 µM; in [6], above 46 µM. Also, the activity, negative = inhibition in assay [4] is 0.406% [at 38 µM]. For the same compound, the Potency result in assay [7], in assay [8], in assay [13] and in assay [17] was “inactive” in each case. In addition, the compound was classed as inactive in assay [12], in assay [14], in assay [15] and in assay [16].
`CN(CCc1ccccn1)c1ccc2c(c1)Cc1ccccc1-2`: the activity change, negative = inhibition in assay [1] was -10.1%; in assay [3] it was -13.8%. Further, the Potency in assay [2] is 0.631 µM (active); in assay [5] it was above 46 µM; in assay [6], above 9.22 µM; in assay [11], 3.16 µM (active); in [10], 0.794 µM (active). Also, in assay [4], the activity, negative = inhibition is 7.42%. For the same compound, the Potency entry in [7], in [8] and in assay [9] was “inactive” throughout.
Turning to `NCCNS(=O)(=O)c1ccc(N)cc1`, the activity change, negative = inhibition in assay [1] is 3.42%; in [3], -2.06%. Further, the Potency result in [2], in assay [7], in [8] and in assay [9] was “inactive” each time. For the same compound, the activity, negative = inhibition in assay [4] is 3.19%. Further, the Potency is above 46 µM in [5] and above 9.22 µM in [6].
